Data from PubChem BioAssay (NCI).
The panel holds about 79,000 compounds, 15% with a hit somewhere; the sample as a whole holds those more often. Unmarked numbers belong to inactive results. Calls of active or inactive are those of the source. No stated cut-off is given here; in the data, active means growth inhibition above about 70%; inactive means the rest.

Assay: NCI Yeast Anticancer Drug Screen. Data for the bub3 strain (AID 167)
Conditions: S. cerevisiae bub3 mutant strain, active compounds read high
Protocol: Growth inhibition of yeast strains with defined genetic alterations is measured as a screen for potential anti-cancer activity. Selected strains with alterations in DNA damage repair or cell cycle control were exposed to compounds and growth inhibition was measured relative to vehicle treated controls. The strain used in this assay is bub3

[1] = at 5.0 µM (retest, dose inferred, filed as 0.5)
[2] = at 50.0 µM (retest, dose inferred, filed as 5.0)

| Compound | growth inhibition [1] | growth inhibition [2] | growth inhibition (at 50.0 µM) |
| --- | --- | --- | --- |
| C[C-](O)O.O/C(=C\[C-](O)c1ccccc1)c1ccccc1.O/C(=C\[C-](O)c1ccccc1)c1ccccc1.[Nd+3] (configuration not stated) | 20% | 20% | 90.2% (active) |
| CCOC(=O)c1ccc([N+](=O)[O-])o1 | 7% | 49% | 91% (active) |
| COc1ccc(C(=O)C(CCC(=O)/C=C/c2ccccc2)S(C)(=O)=O)cc1 (configuration not stated) | -7% | 6% | 0.7% |
| CC(C)C(OC(=O)c1ccc(NCc2cc(O)ccc2O)cc1)C(C)C | 29% | 99% (active) | 89.8% (active) |
| O=C1c2ccccc2C(c2ccccc2)(c2ccccc2)N1c1ccccc1 | 5% | 81% (active) | 95.7% (active) |
| O=C(NC(=S)Nc1ncc([N+](=O)[O-])s1)c1ccccc1C(=O)NC(=S)Nc1ncc([N+](=O)[O-])s1 | -6% | 96% (active) | 75.8% (active) |
| C[N+](C)(C)c1nc(N)nc2c1ncn2C1OC(CO)C(O)C1O (configuration not stated) | 1% | -1% | -27.2% |
| C=CC(=O)NC(=O)Nc1ccc(Cl)cc1 | 23% | 97% (active) | 98.3% (active) |
| O=C=Nc1ccccc1-c1ccc([N+](=O)[O-])cc1Cl | 36% | 42% | 83.7% (active) |
| CSC(=S)NN=C1CCCCC1 | 81% (active) | 97% (active) | 93.7% (active) |
| O=c1[nH]c(=S)[nH]c(-c2ccccc2)c1Cc1c(O)ccc2ccccc12 | -15% | 57% | 80.8% (active) |
| C1=C(c2ccccc2)C(c2ccc(OCCN3CCCCC3)cc2)Oc2ccccc21 (configuration not stated) | 35% | 99% (active) | 98.8% (active) |
| Cc1ccc(/C=C2\CCCc3ccccc3C2=O)cc1 | 59% | 81% (active) | 72.3% (active) |
| O=C(O/N=C1/CCCC/C1=C\c1ccccc1)c1ccccc1 | 53% | 94% (active) | 81.1% (active) |
